This note sets out measurements from PubChem BioAssay.

Assay [1] can be described thus: anti-His antibody binders, primary screen, artefact control for SMM control protein annotation, biochemical, small-molecule microarray, 635 nm fluorescence (AID 1128).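 Also: score merges feature fluorescence with signal-to-noise for each printed compound spot.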 Particulars: anti-His Alexa647 antibody binding, higher = more signal.
Assay [2] relates to Human papillomavirus type 1a E7 protein (residues 1-88). The assay can be described thus: HPV1a E7 small-molecule binders, primary screen, biochemical, small-molecule microarray, residues 1-88, 635 nm (AID 1129). The settings on record: small-molecule microarray binding, fluorescence 635 nm; higher = more signal.
Assay [3] concerns the target Focal adhesion kinase 1 (Homo sapiens) (UniProt Q05397). In words: small-molecule microarray binders of FAK, primary screen, biochemical, 635/667 nm fluorescence, BSA, DTT (AID 1130).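 Also: composite of spot emission at 667 nm and signal to noise over triplicate slides.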 Particulars: PTK2 binding, 635 nm fluorescence, higher = more signal.
Assay [4] has as its system Fibrinogen (Alexa647-labelled). The assay can be described thus: fibrinogen binders on compound microarrays, profiling panel, artefact control for SMM control-protein annotation, biochemical, small-molecule microarray, 635/667 nm fluorescence (AID 1131).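 Also: z-score merges 667 nm fluorescence with per-spot signal-to-noise over triplicate slides.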 The settings on record: fibrinogen-A647 binding fluorescence, higher = more signal.
Assay [5] addresses Follistatin (Homo sapiens) (UniProt P19883). The assay can be described thus: follistatin binders on small-molecule microarrays, primary screen, biochemical, small-molecule microarray, 635/667 nm fluorescence (AID 1132). Particulars: FST binding, 635 nm fluorescence, higher = more signal.
Assay [6] addresses Fibroblast growth factor 2 (Homo sapiens) (UniProt P09038). In words: FGF2 binders on small-molecule microarrays, primary screen, biochemical, small-molecule microarray, 635/667 nm fluorescence (AID 1133). The settings on record: small-molecule microarray binding, FGF2, fluorescence 635/667; higher = more signal.
Assay [7] is described as follows: mitochondrial membrane potential change in A549 cells, profiling panel, cell-based, JC-1 fluorescence, basal, 24 h, 100 nL (AID 1138).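 Also: A549 lung adenocarcinoma cells under basal conditions with no added stimulus; test concentration not given here.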 Particulars: higher = more signal.
For assay [8], the system named is Lefty1. In words: Lefty1 binders on small-molecule microarrays, primary screen, biochemical, small-molecule microarray, 635/667 nm fluorescence (AID 1139). The settings on record: small-molecule microarray binding, fluorescence 635/667; higher = more signal.
For assay [9], the system named is wheat germ agglutinin (Triticum aestivum), Alexa647-labelled. In words: wheat germ agglutinin binders on compound microarrays, profiling panel, artefact control for SMM control-protein annotation, biochemical, small-molecule microarray, 635/667 nm fluorescence (AID 1140).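 Also: score merges 667 nm feature emission with signal to noise over triplicate slides.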 The settings on record: WGA-A647 binding, 635 nm fluorescence, higher = more signal.
Assay [10] deals with Luciferin 4-monooxygenase (Photinus pyralis) (UniProt P08659). The assay can be described thus: firefly luciferase enzyme inhibitors, primary screen, biochemical, luminescence, purified enzyme, 2006 set (AID 1141).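 Also: cell-free assay with purified firefly luciferase at 100 ng per well in PBS; test concentration not given here.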 The settings on record: SteadyGlo luminescence, 30 min, higher = more signal, called active from +8 up or from −8 down.
Sequence of Luciferin 4-monooxygenase (Photinus pyralis) (P08659 whole entry, looked up): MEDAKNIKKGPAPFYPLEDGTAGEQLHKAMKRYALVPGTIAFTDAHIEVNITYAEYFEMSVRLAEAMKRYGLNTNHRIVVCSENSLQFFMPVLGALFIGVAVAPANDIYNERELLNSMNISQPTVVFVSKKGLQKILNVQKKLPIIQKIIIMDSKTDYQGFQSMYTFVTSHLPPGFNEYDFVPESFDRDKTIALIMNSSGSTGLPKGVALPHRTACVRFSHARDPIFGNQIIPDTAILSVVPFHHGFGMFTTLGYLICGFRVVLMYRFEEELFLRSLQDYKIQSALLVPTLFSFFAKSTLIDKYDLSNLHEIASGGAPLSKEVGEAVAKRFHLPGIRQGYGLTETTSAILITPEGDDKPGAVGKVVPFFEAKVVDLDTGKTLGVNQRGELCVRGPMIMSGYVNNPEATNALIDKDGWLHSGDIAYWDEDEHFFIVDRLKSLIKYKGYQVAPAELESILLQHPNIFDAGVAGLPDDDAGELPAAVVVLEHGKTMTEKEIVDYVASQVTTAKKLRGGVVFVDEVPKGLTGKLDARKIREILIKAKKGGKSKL
In assay [11] the test system is Wnt5a (protein binding on small-molecule microarray). The assay can be described thus: Wnt5a binders on small-molecule microarray, primary screen, biophysical, 635/667 nm fluorescence (AID 1142).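 Also: fluorescence read at 667 nm with signal to noise per printed feature.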 The settings on record: 635 nm fluorescence, higher = more signal.
A short description of assay [12]: cell viability in Huh7 cells, primary screen, cytotoxicity control for HCV replication inhibitor project, CellTiter-Glo luminescence, basal, 48 h (AID 1143).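 Also: Huh7 hepatoma cells carrying a hepatitis C replication reporter with no stimulus; test concentration not given here.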 The settings on record: Huh7 HCV replicon, higher = more signal, called active from +8 up or from −8 down. A general note: ATP-based viability assays read luminescence as a measure of living cells.
Assay [13] in a line: P. aeruginosa biofilm formation inhibitors, primary screen, PAO1 strain, BacTiter-Glo luminescence, LB-PBS (AID 1144). The settings on record: 12 h, higher = more signal.
Assay [14] is described as follows: CREB reporter modulators without forskolin, primary screen, cell-based, PC12, CRE-LacZ reporter, unstimulated (AID 1145). The settings on record: no forskolin, luminescence, 4.5 h, higher = more signal, called active from +8 up or from −8 down.
A short description of assay [15]: CREB reporter modulators under forskolin, primary screen, cell-based, PC12, CRE-LacZ reporter, forskolin-stimulated (AID 1146).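 Also: PC12 cells with 6xCRE LacZ reporter stimulated by forskolin 10 µM; beta-galactosidase reporter signal reflecting CREB driven transcription.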 Particulars: luminescence, 4.5 h, higher = more signal, called active from +8 up or from −8 down.
The target of assay [16] is Streptavidin (Streptomyces avidinii) (UniProt P22629). The assay can be described thus: streptavidin binders on small-molecule microarray, primary screen, artefact control for SMM compound annotation, biophysical, 635/667 nm fluorescence (AID 1147).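 Also: signal reflects streptavidin binding to arrayed compounds as a control protein.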 The settings on record: streptavidin binding, higher = more signal.
Sequence of Streptavidin (Streptomyces avidinii) (P22629 whole entry, looked up): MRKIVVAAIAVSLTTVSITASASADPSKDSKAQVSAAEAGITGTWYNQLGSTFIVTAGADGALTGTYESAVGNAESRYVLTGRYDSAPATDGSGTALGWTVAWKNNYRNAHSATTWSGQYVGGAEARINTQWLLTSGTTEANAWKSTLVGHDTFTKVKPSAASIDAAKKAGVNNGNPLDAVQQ
Assay [17] in a line: small-molecule binders of probe aInhba, primary screen, biochemical, small-molecule microarray, 635/667 nm fluorescence (AID 1148).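 Also: score merges 667nm spot fluorescence with signal-to-noise for antibody binding to printed compounds.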 The settings on record: higher = more signal.
The target in assay [18] is Torsin-1A (Homo sapiens) (UniProt O14656). The assay can be described thus: torsin A binders from cell lysate, primary screen, small-molecule microarray, wild-type, 635/667 nm (AID 1149). The settings on record: COS7 hTOR1A-WT lysate, 635 nm fluorescence, higher = more signal.
Sequence of Torsin-1A (Homo sapiens) (O14656 whole entry, looked up): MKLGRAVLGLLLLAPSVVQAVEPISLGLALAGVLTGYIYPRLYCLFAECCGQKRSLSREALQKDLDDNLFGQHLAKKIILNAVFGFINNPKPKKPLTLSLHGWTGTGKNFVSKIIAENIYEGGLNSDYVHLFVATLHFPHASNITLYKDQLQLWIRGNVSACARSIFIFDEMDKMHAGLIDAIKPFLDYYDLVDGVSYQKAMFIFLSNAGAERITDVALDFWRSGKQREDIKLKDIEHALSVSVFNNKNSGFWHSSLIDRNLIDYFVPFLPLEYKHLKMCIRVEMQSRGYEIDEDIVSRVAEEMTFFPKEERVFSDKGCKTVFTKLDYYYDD
For assay [19] the target is unchanged. The assay can be described thus: small-molecule binders of mutant TOR1A in lysate, primary screen, cell lysate, small-molecule microarray, COS7 lysate, 635/667 nm fluorescence (AID 1150).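 Also: score pools 667 nm emission and signal to noise measuring lysate protein binding.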 Particulars: COS7 hTOR1A mutant lysate, 635 nm fluorescence, higher = more signal.
Assay [20] concerns Sonic hedgehog protein (Shh). The assay can be described thus: small-molecule binders of Shh protein, primary screen, biochemical, small-molecule microarray, 635/667 nm fluorescence (AID 1151).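 Also: Shh protein binding to compounds spotted on small-molecule microarray slides; score combines spot fluorescence intensity with signal-to-noise across triplicate slides.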 The settings on record: small-molecule microarray binding, 635 nm fluorescence; higher = more signal.

Where “and” joins values, the source holds several entries; their conditions need not be identical. Equal values may be shown once. Calls of active or inactive are those of the source. Unless noted, no rule for the calls is given here.

Sequence of Fibroblast growth factor 2 (Homo sapiens) (P09038 whole entry, looked up): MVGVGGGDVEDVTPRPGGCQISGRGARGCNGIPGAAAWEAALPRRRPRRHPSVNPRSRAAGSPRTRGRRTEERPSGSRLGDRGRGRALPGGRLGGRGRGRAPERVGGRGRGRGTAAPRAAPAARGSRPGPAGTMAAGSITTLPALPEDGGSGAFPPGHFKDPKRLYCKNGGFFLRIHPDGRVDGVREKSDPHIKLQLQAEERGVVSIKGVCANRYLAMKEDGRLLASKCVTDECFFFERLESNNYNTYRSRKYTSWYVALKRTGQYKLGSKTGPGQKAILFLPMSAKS
Sequence of Focal adhesion kinase 1 (Homo sapiens) (Q05397 whole entry, looked up): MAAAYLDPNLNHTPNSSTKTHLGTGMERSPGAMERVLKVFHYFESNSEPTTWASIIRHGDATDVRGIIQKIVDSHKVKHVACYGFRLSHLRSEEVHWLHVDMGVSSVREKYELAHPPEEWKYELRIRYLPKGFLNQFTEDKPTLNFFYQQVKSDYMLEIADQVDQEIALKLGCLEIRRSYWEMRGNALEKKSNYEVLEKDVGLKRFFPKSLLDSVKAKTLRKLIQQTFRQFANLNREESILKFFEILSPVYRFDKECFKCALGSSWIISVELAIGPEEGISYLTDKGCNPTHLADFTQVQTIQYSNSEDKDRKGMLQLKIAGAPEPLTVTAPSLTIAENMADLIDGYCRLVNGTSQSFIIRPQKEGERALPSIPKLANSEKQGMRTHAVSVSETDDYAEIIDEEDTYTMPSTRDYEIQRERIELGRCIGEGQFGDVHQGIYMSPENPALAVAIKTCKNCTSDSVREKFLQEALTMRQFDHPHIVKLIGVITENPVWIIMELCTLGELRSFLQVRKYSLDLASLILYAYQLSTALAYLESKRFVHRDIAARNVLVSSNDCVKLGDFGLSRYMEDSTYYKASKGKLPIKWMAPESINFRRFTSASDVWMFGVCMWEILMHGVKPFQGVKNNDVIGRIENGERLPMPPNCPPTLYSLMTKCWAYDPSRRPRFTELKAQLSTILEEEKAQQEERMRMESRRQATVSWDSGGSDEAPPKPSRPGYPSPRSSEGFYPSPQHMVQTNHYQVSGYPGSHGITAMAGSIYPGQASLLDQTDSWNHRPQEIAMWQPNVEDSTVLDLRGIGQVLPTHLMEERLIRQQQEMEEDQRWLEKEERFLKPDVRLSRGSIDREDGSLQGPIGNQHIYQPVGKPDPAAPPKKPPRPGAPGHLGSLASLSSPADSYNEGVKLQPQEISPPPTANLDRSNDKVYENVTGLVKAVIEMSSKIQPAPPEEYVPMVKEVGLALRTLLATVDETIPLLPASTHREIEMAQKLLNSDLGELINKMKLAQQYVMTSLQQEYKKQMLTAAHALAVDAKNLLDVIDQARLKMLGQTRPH
Sequence of Follistatin (Homo sapiens) (P19883 whole entry, looked up): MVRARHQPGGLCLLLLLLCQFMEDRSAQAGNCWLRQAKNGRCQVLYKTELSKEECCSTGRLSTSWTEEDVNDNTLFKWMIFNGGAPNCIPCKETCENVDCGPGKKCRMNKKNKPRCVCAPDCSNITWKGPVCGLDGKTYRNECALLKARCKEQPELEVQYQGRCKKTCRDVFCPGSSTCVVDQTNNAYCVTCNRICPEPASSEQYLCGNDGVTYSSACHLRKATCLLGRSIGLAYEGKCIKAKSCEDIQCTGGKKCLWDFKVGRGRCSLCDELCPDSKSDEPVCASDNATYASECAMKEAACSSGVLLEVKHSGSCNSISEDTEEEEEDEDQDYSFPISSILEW

As for `C[C@@H]1CC[C@@H](C(=O)O)N[C@H]1c1ccc(-c2ccco2)cc1`, the composite z-score in assay [1] is 0.893; in [2], -0.253; in assay [3], 0.0242; in assay [4] it was 1.02; in assay [5] it was 1.32; in assay [6] it was 1.14. Also, the composite z-score in [8] is 1.18; in assay [9], 0.589; in assay [11] it was 0.266; in [16] it was 0.192; in assay [17], -0.0791; in assay [18], 1. In addition, the composite z-score in [19] worked out at 0.406; in [20] it was 0.611. In addition, the z-score in assay [7] was 1.41; in assay [10], -0.906 (inactive); in [12], 0.0233 (inactive); in assay [13] it was -0.778 (inactive); in assay [14] it was -0.339 (inactive); in assay [15], -0.885 (inactive).

Consider `C=C[C@@H](C)[C@@H](O)c1ccc(O)c2ccccc12`, for which the composite z-score is -0.46 and 0.408 in [1]; -1.07 and -0.498 in assay [2]; -0.221 and -0.422 in assay [3]; -1.54 and 0.509 in [4]; 0.105 and 0.431 in [5]; -0.162 and -0.329 in [6]. Also, the composite z-score in assay [8] is -0.863 and -0.286; in assay [9] it was -1.19 and 0.506; in assay [11], 0.0168 and -0.729; in assay [16], -1.28 and -0.645; in assay [17], -0.304 and -0.278; in [18], -1.2 and -1.52. The composite z-score is -1.14 and -0.798 in assay [19]; -0.103 and 0.297 in assay [20]. For the same molecule, the z-score in [7] was 0.287 and -0.728; in assay [10], -1.48 (inactive) and -0.181 (inactive); in assay [12], 0.61 (inactive) and -1.13 (inactive); in assay [13] it was -0.647 (inactive) and -0.589 (inactive); in [14], 2.68 (inactive) and -0.3 (inactive); in [15], 3.22 (inactive) and 5.31 (inactive).

For `C=C[C@H](OC)[C@@H](O)c1ccc(OCCO)cc1`, the composite z-score was -1.34 and 2.11 in assay [1]; -1.73 and -0.721 in assay [2]; -0.86 and 0.0202 in [3]; -2.46 and -1.57 in assay [4]; -1.51 and -0.835 in [5]; -1.92 and -0.492 in assay [6]. Besides, the composite z-score was -2.17 and -1.55 in assay [8]; -2.15 and -0.827 in [9]; -0.181 and -0.509 in assay [11]; -1.59 and -1.75 in assay [16]; -0.258 and -0.244 in [17]; -1.15 and -1.11 in assay [18]. Further, the composite z-score is -0.812 and -1.99 in assay [19]; -0.459 and -0.143 in [20]. In addition, the z-score in assay [7] was -0.669 and 0.692; in assay [10] it was -0.117 (inactive) and -1.75 (inactive); in assay [12], -0.238 (inactive) and 0.881 (inactive); in [13], -0.354 (inactive) and -1.35 (inactive); in assay [14] it was 0.833 (inactive) and -0.0533 (inactive); in assay [15], 0.2 (inactive) and -1.46 (inactive).

With `CCCC[C@@H]1CN2[C@H](c3ccc(Br)cc3)[C@@H](C)CC[C@H]2C(=O)O1`, the composite z-score in [1] is -0.408 and 2.44; in assay [2] it was -0.535 and -0.105; in assay [3] it was -0.0211 and 0.0131; in assay [4], -0.167 and 0.546; in [5] it was 0.0438 and -0.0845; in [6], 0.186 and 0.0412. The composite z-score in assay [8] is -0.128 and 0.0556; in assay [9] it was -0.22 and 0.313; in assay [11] it was -0.134 and -0.107; in assay [16] it was -0.13 and 0.159; in assay [17] it was -0.261 and -0.0531; in [18], 0.0781 and 0.436. Besides, the composite z-score was 0.516 and -0.16 in assay [19]; 0.11 and 0.152 in [20]. Further, the z-score is 0.5 and 0.647 in [7]; -0.052 (inactive) and -1.79 (inactive) in assay [10]; -0.394 (inactive) and -0.261 (inactive) in assay [12]; -0.379 (inactive) and -0.292 (inactive) in assay [13]; -0.343 (inactive) and 0.285 (inactive) in [14]; 0.903 (inactive) and 0.466 (inactive) in [15].
